Experimental data taken from paper PMC7819943, “Rice protein-binding microarrays: a tool to detect cis-acting elements near promoter regions in rice”.
Whole data set: some 35,000 sequences, median “fluorescence intensity (a.u.)” near 10,000, cut for the highest 2% near 52,000. Only a selection was taken, and the highest values are over-represented in it overall.

Each sequence was assayed against T1, OsWOX13 (Oryza sativa, UniProt Q5QMM3 1-267) (assay: protein-binding microarray (RPBM); PBS, 2% BSA, 51.3 ng/ul salmon testes DNA, 50 uM zinc acetate, 200 nM TF, 25 C, 1 h; high values mean tight binding). Details: protein: recombinant; tags: N-terminal polyhistidine and DsRed monomer fusion (pET32a); label: CyDye5-dUTP incorporated in the synthesized complementary strand; 3' TTTTT single-stranded linker to array surface; dsDNA, one strand shown.
T1 sequence: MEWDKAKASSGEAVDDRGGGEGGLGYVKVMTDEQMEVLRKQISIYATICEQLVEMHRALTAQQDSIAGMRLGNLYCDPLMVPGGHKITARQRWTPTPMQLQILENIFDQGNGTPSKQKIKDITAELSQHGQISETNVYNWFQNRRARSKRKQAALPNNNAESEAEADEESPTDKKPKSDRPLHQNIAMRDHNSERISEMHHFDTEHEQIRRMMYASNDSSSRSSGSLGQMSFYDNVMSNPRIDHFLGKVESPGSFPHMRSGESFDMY
Summary of the method: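 An Axon 4000B scanner gave the binding signal as per-feature fluorescence intensity in arbitrary units. This followed washing of a custom Agilent array that had been incubated for 1 h at 25 °C with 200 nM protein in PBS, 2% BSA, salmon testes DNA and 50 µM zinc acetate. The proteins were transcription factors fused at the N-terminus to polyhistidine and DsRed, expressed in E. coli BL21-CodonPlus and purified on Ni–NTA.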
In the case of “AGCCACGCAATCAATTAAATAATTAAGATAGGTACACGTGCGGAGTCACCTAGTGCAG”, the binding signal is reported as 26400 fluorescence intensity (a.u.). For “CTTGTCTTATTTGATTGTTGCATTTACATTTATGCAATTTCGGAGTCACCTAGTGCAG”, the binding signal was 9350 fluorescence intensity (a.u.). “ATTTTGACTGATGTGACGTTTGCGTGGCTGGTTTGATTAGCGGAGTCACCTAGTGCAG” was tested, and the binding signal was 28900 fluorescence intensity (a.u.). For “TGGACAACAATTCTTGATTGAATTTAATTAACGGATAACGCGGAGTCACCTAGTGCAG”, the binding signal was 28000 fluorescence intensity (a.u.). For “GTAATTTATATTGAAATGCAATTACTTCCTCCGTTTCACCCGGAGTCACCTAGTGCAG”, the binding signal was 21800 fluorescence intensity (a.u.). For “TGGAGAGTTTTGATTGGTTGGGAAGAGAATGTTGATAGAGCGGAGTCACCTAGTGCAG”, the binding signal was 20200 fluorescence intensity (a.u.). “AATATTGATGCTTAAATTTCTTTCGAAGATCCTATGGAAGCGGAGTCACCTAGTGCAG” was tested, and the binding signal was 3840 fluorescence intensity (a.u.). “AAACCATTAGCGCATAATTTATTGAGTTTTAATTATTTCACGGAGTCACCTAGTGCAG” was tested, and the binding signal was 6070 fluorescence intensity (a.u.). For “TAGCTAGATTGATAATGTACATATATGAATTTGTATGCGACGGAGTCACCTAGTGCAG”, the binding signal was 55500 fluorescence intensity (a.u.). “TTGATTGATCTTTGGTTGGATGGATGCTTGATGATGTGCTCGGAGTCACCTAGTGCAG” was tested, and the binding signal was 31900 fluorescence intensity (a.u.). With “TTTAATCTTTAATATTGATTTTGCCACCAACTAAAACGGCCGGAGTCACCTAGTGCAG” the binding signal was 4660 fluorescence intensity (a.u.). With “CAATCATTGATTGTTACTTTGTTAGTAATTGGTTAGTATACGGAGTCACCTAGTGCAG” the binding signal was 30100 fluorescence intensity (a.u.). In the case of “TTTAATTAATCACGCGCTAATAGACTGCTCCGTTTTCCGTCGGAGTCACCTAGTGCAG”, the binding signal is reported as 55800 fluorescence intensity (a.u.). In the case of “GTGTAATTTTGTTAGGAAATTTGGGTTTGAATCAGTGGAACGGAGTCACCTAGTGCAG”, the binding signal is reported as 12500 fluorescence intensity (a.u.). In the case of “GGGAGAGAATGTGCTAATTAATTGCATGCATGCATGCACGCGGAGTCACCTAGTGCAG”, the binding signal is reported as 12000 fluorescence intensity (a.u.). With “CATATTAATTGTTAAAGTTGTCATCATCCAAATTGTTATACGGAGTCACCTAGTGCAG” the binding signal was 11100 fluorescence intensity (a.u.). For “TGTGACAAACAATGATTACCAAGCTTTTGGGGAAATATAGCGGAGTCACCTAGTGCAG”, the binding signal was 16900 fluorescence intensity (a.u.). With “GTTTAATATTTATAATTAATTTTCAAACATCCGATGTGATCGGAGTCACCTAGTGCAG” the binding signal was 19000 fluorescence intensity (a.u.). With “ATGGATGACTGTGATATGATATCTTACACATCAATGATAGCGGAGTCACCTAGTGCAG” the binding signal was 7720 fluorescence intensity (a.u.). With “ATATATATATATATATATATACATACATATACACACACACCGGAGTCACCTAGTGCAG” the binding signal was 7300 fluorescence intensity (a.u.). In the case of “CAACTTGATTAGTAGTAGTACTAGTTTGATTTTGTCCTGGCGGAGTCACCTAGTGCAG”, the binding signal is reported as 54200 fluorescence intensity (a.u.). With “CTTGGCTGAAACAAATCAATTAACATCACAAACAGGAGAACGGAGTCACCTAGTGCAG” the binding signal was 11300 fluorescence intensity (a.u.). With “TATAATTGATTATTGTGACCTCATGATAGAGACAAGACCACGGAGTCACCTAGTGCAG” the binding signal was 53500 fluorescence intensity (a.u.). For “AGCCTAATTACGTCATGATTTGACAATGTAATGATACCGTCGGAGTCACCTAGTGCAG”, the binding signal was 53500 fluorescence intensity (a.u.). With “ATTGATTGATAAACCCTACTGCTTCTCGCCGCCGCCGCCGCGGAGTCACCTAGTGCAG” the binding signal was 55100 fluorescence intensity (a.u.). For “GTGATTGGATCTGTAATTATCAATCTCTCTCTCTCTCTCTCGGAGTCACCTAGTGCAG”, the binding signal was 64600 fluorescence intensity (a.u.). For “CACAGACACATTTGGTTAATTACATACCTTGTACACTTCACGGAGTCACCTAGTGCAG”, the binding signal was 6260 fluorescence intensity (a.u.). In the case of “CTTATATTTGCAAATATTGATGGTTGTTGACATATGAACTCGGAGTCACCTAGTGCAG”, the binding signal is reported as 3210 fluorescence intensity (a.u.). In the case of “CTGATTAGCATGCAGGATAGGAACTGATCTGTACTTGTCGCGGAGTCACCTAGTGCAG”, the binding signal is reported as 22300 fluorescence intensity (a.u.). In the case of “AATAACTAATTGTACATATTACGACTAATTTGCGAGATGACGGAGTCACCTAGTGCAG”, the binding signal is reported as 35000 fluorescence intensity (a.u.). With “CTGATTGGTTAGTAAGAGAATGTTGGTGGTGAAGTTGTTACGGAGTCACCTAGTGCAG” the binding signal was 29900 fluorescence intensity (a.u.). “ATTAACCATAACCTAATTTGGATAAGCCGACATGGATCGGCGGAGTCACCTAGTGCAG” was tested, and the binding signal was 8230 fluorescence intensity (a.u.). In the case of “ATAGTTAACAAAATTTGACAGCAAACTAAATGTAACCATTCGGAGTCACCTAGTGCAG”, the binding signal is reported as 27800 fluorescence intensity (a.u.). For “CGTTGATTATTGCGATCGAAACCGTCTCATATAATTTTGCCGGAGTCACCTAGTGCAG”, the binding signal was 52500 fluorescence intensity (a.u.). For “ATTAGCGCATGATTAATTGATTATTAACTATTTTAAACTTCGGAGTCACCTAGTGCAG”, the binding signal was 27400 fluorescence intensity (a.u.). For “AGAGATTATTGAATATTGTTGCGATGACTTATAATCTTATCGGAGTCACCTAGTGCAG”, the binding signal was 5070 fluorescence intensity (a.u.). For “GATAATTTGGTCATTGCTAAAATATTTGGGAAAAGTTAGCCGGAGTCACCTAGTGCAG”, the binding signal was 23700 fluorescence intensity (a.u.). For “TCCGATTGATTACCTTCTATAAATACCTCACCCCACCCCTCGGAGTCACCTAGTGCAG”, the binding signal was 57600 fluorescence intensity (a.u.). “ATTTGATTTGATCACAACACATTAGCTTGGTTGCTCCATGCGGAGTCACCTAGTGCAG” was tested, and the binding signal was 41800 fluorescence intensity (a.u.). “TGCCATTGTCAATCTCTCTGCTCTCCTCATGTAACTGATGCGGAGTCACCTAGTGCAG” was tested, and the binding signal was 3180 fluorescence intensity (a.u.). “TATTAAGTCTAATTAATCCATGATTAGCCTATGTGATGCTCGGAGTCACCTAGTGCAG” was tested, and the binding signal was 15300 fluorescence intensity (a.u.). With “GCGGATTAATTACTACTGGGCTGGCATTCTGATCACTTTGCGGAGTCACCTAGTGCAG” the binding signal was 25400 fluorescence intensity (a.u.). For “TTAATTAGATGCTCATATAAATATGGTGAAACCTGCATGCCGGAGTCACCTAGTGCAG”, the binding signal was 21500 fluorescence intensity (a.u.). In the case of “CCAAATGATTAATTTGGAGGACTTATTTGGACGTTTTGAACGGAGTCACCTAGTGCAG”, the binding signal is reported as 42300 fluorescence intensity (a.u.). With “GAGCATGATTACTTAAATATTAGCTAATTCTTTCTTTAAACGGAGTCACCTAGTGCAG” the binding signal was 15500 fluorescence intensity (a.u.). For “TATGATAAAATTGTTACATCATTTACCAGATGATTTAGAACGGAGTCACCTAGTGCAG”, the binding signal was 7880 fluorescence intensity (a.u.).
